Screens as filed in PubChem BioAssay.
Only some compounds are listed: those with a hit (about 0.47% of all), similar ones and a draw of the others.
TcdB inh – blocks C. difficile toxin B glycohydrolase activity | inhibition, % at 9.99 µM | actives 0.24% (n = 350,000) | TcdB glycohydrolase enzymatic assay, plate reader; in the data active means inhibition above about 10%
Target sequence (P18177 whole entry, looked up): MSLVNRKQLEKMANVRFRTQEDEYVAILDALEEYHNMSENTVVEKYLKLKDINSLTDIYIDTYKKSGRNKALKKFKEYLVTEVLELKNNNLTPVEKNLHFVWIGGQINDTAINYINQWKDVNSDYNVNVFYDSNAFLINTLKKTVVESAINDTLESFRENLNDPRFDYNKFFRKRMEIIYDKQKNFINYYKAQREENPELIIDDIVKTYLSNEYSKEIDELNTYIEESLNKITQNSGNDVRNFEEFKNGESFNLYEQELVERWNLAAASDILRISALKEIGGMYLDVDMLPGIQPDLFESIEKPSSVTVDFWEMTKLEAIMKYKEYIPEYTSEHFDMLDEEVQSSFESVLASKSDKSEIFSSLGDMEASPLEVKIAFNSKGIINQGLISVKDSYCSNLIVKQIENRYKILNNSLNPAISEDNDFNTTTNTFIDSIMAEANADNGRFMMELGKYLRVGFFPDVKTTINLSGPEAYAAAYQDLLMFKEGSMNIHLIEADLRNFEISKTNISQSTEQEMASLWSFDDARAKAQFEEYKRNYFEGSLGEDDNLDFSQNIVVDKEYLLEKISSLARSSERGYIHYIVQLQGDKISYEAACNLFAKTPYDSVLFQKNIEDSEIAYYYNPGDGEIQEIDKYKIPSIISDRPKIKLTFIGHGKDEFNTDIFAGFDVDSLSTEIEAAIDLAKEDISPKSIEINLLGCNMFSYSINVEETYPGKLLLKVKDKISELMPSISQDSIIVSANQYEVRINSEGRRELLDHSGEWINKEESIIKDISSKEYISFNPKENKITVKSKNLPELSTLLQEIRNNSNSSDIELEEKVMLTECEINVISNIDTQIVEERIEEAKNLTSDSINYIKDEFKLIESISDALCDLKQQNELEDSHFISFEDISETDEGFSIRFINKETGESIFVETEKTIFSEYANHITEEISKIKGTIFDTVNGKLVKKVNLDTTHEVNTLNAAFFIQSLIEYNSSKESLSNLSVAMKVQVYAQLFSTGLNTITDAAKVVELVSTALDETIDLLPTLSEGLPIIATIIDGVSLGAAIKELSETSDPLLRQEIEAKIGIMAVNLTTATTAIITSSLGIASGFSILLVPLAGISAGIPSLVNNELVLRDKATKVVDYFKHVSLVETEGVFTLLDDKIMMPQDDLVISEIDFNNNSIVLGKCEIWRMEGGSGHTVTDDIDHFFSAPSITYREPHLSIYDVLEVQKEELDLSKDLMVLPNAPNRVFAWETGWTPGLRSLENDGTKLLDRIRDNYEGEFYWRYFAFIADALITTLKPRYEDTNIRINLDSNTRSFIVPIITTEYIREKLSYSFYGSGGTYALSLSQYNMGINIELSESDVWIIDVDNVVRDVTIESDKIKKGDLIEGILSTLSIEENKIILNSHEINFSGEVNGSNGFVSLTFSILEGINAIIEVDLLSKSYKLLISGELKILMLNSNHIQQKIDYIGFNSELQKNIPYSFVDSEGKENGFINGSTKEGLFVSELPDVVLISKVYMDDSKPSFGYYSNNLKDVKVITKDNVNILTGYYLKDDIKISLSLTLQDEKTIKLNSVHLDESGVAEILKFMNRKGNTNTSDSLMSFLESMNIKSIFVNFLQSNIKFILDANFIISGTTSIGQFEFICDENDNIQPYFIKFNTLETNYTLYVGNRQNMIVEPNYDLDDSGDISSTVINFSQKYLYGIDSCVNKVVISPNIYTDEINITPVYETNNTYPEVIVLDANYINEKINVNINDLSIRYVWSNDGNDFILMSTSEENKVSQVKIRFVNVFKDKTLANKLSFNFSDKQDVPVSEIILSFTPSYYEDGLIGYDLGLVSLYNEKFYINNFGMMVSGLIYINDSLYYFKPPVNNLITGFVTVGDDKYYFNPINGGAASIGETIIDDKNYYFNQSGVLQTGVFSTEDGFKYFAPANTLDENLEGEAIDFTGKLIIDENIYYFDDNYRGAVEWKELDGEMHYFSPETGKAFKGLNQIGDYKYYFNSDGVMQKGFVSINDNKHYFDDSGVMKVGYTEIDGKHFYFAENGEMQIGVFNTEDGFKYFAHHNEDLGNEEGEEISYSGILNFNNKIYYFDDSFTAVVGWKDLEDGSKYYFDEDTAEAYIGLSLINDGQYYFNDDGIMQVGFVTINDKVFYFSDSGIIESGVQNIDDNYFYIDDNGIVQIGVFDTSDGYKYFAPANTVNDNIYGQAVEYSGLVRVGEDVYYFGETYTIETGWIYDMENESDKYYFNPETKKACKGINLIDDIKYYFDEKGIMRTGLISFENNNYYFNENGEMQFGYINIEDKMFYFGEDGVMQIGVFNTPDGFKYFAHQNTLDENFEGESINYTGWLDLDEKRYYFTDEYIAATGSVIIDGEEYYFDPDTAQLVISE
Yp Topo-I inh – Y. pestis Topo-I inhibition via cleavage products; activity, % at 10 µM; Y. pestis Topo-I cleavage product accumulation, plate reader; actives 0.064% (n = 360,000); AID 504884; in the data active means activity above about 50%, passing the limit was not always enough; inconclusive means no clear call, values can overlap the other calls
FadD28 binding – inhibitors of Mycobacterium tuberculosis FadD28 bisubstrate binding. inhibition, % at 12.5 µM. actives 0.22% (n = 360,000). FadD28 bisubstrate probe binding, fluorescence polarization; in the data active means inhibition above about 8.5%, passing the limit was not always enough; inconclusive means no clear call, values can overlap the other calls
Mtb BioA inh – blocks M. tuberculosis BioA enzyme activity. actives 0.096% (n = 360,000). purified M. tuberculosis BioA enzyme, plate reader. inhibition, % at 9.99 µM; in the data active means inhibition above about 40%; inconclusive means no clear call, values can overlap the other calls
Active calls of the source: *; ? = inconclusive; . = not tested or not shown; + = active, no number; ! = not confirmed by another sample.

SMILES	TcdB inh	Yp Topo-I inh	FadD28 binding	Mtb BioA inh
C[C@@H]1CN([C@@H](C)CO)C(=O)c2cc(NC(=O)c3ccncc3)ccc2O[C@@H](C)CCCCO[C@H]1CN(C)C(=O)Cc1ccccc1	-0.3	.	.	-0.9
O=C(N/N=C/c1c(O)n(Cc2ccccc2)c(=O)c2ccccc12)c1cccnc1	-2.8	-1.1	10.6*	.
Cc1ccc(NC(=O)CN2C(=O)S/C(=C\c3ccc(C(=O)O)cc3)C2=O)cc1	0.8	-0.4	-4.1	-1.4
Cc1cnc(C(=O)OCc2ccc(COC(=O)c3cnc(C)cn3)cc2)cn1	0.6	-3.4	-1.7	0.7
CCOc1ccc(N2CC(C(=O)NC(C)C)CC2=O)cc1 (configuration not stated)	.	-1.5	-1.9	-1.0
O=C1c2cc(O)cc(O)c2C(=O)c2c1cc(O)c([C@@H](CO)CCO)c2O	2.0	-15.1	19.8*	6.0
Cn1cc(C2CC(c3ccccc3)=NN2C(=O)c2ccccc2)c2ccccc21 (configuration not stated)	.	18.5	-2.9	-1.4
COc1ccc(OC)c(N2C(=O)NC(=O)/C(=C/c3ccc([N+](=O)[O-])s3)C2=O)c1	0.7	2.8	20.7*	3.8
O=C(O)c1ccccc1NS(=O)(=O)c1ccc(NNC(=S)Nc2ccc(OC(F)F)cc2)c([N+](=O)[O-])c1	-7.1	-6.8	55.4*	.
CCc1c(O)nc(SCC(=O)Nc2nc3ccccc3s2)n(-c2ccccc2)c1=O	0.7	5.6	14.4*	-0.4
Cc1cccc(NC(=O)C2CCCN(c3cnccn3)C2)c1 (configuration not stated)	0.8	7.3	-4.1	0.7
O=c1[nH]cnc2c1ncn2C1OCC(O)C(O)C1O (configuration not stated)	0.0	3.7	-1.1	-1.8
O=C(CSc1cccc2cccnc12)N/N=C/c1ccc(F)cc1	11.1*	0.9	-2.0	.
Cc1ccc(S(=O)(=O)Nc2cccnc2Oc2ccc(Cl)cc2)cc1	13.7*	-4.6	-1.9	.
CC(=O)N(C)C[C@H]1Oc2ncc(-c3cccc(C#N)c3)cc2C(=O)N([C@H](C)CO)C[C@@H]1C	0.6	.	.	-1.6
Cc1noc(C)c1S(=O)(=O)Nc1ccc2c(c1)C(=O)N([C@@H](C)CO)C[C@H](C)[C@H](CN(C)C(=O)Cc1ccccc1)OCCCC[C@@H](C)O2	-1.4	.	.	-1.3
CCSc1nnc(NC(=O)c2ccc(Br)s2)s1	.	8.8	0.7	-0.4
CCS(=O)(=O)c1ccc2oc(Nc3ccc(C(C)(C)C)cc3)nc2c1	12.2*	-2.7	-2.9	-0.2
COc1cc(/C=N/NC(=O)CNC(=O)c2ccc3c(c2)OCCO3)ccc1O	.	0.0	-1.8	-0.7
Cc1cc(N2CCOCC2)nc(NCc2ccccc2)n1	0.7	-4.2	-3.0	-0.7
C[C@@H]1CN([C@H](C)CO)C(=O)c2cccc(NS(=O)(=O)c3ccccc3)c2O[C@@H]1CN(C)Cc1ccc2c(c1)OCO2	-0.2	.	.	2.9
O=C1NC(=O)C(=Cc2ccccc2[N+](=O)[O-])S1	1.8	62.0*	-1.8	3.6
NNC(=O)CNC(=O)Nc1n[nH]c(=S)s1	10.0*	.	0.0	.
COCC#Cc1ccc2c(c1)O[C@@H](CN(C)C(=O)CC1CC1)[C@H](C)CN([C@@H](C)CO)S2(=O)=O	12.7*	.	.	-0.6
Nc1ccc(-c2nc3c(Cl)c(N)ccc3[nH]2)cc1	.	-0.3	11.4*	-6.8
SMILES	TcdB inh	Yp Topo-I inh	FadD28 binding	Mtb BioA inh
N#Cc1nc(Cc2cccc3ccccc23)oc1N1CCOCC1	1.1	0.9	1.6	-0.5
COc1ccc(CC(=O)O/N=C(\N)Cc2ccc(OC)cc2)cc1	.	-8.8	-2.1	-1.1
Cc1ccc(S(=O)(=O)Oc2ccccc2/C=C2/SC(=O)NC2=O)cc1	10.3*	5.6	-4.8	.
CCSc1nc2c([nH]1)c(=O)n(C)c(=S)n2C	2.3	3.1	-2.0	-1.6
COc1cccc(-c2cc3onc(-c4ccccc4)c3c(=O)n2C)c1	1.7	16.2	-3.1	0.1
Oc1ccc(NC(=S)Nc2ccccc2)cc1	10.6*!	-2.0	-2.7	0.0
CC(C)(C)C1CCc2nc(NC(=O)Cc3cn4ccsc4n3)sc2C1 (configuration not stated)	.	61.8*	-0.4	2.7
COc1ccccc1NS(=O)(=O)c1cccc(-n2c(O)c(C=Nc3ccccc3C(=O)O)c3ccccc3c2=O)c1	1.9	-1.0	19.7*	-1.8
CCOC(=O)c1ccc(NC(=S)N(CCN(C)C)Cc2cccs2)cc1	-0.6	-7.0	10.2*	.
Cc1ccc(S(=O)(=O)N2CCC(C(=O)OC(C)C(=O)NC3CCCCC3C)CC2)cc1C (configuration not stated)	1.7	16.1	-3.4	0.8
Nc1ccc(-c2nc3ccc(N)cc3[nH]2)cc1	8.1	-38.5	14.4*	.
Cc1cnc(C(=O)OCC(=O)Nc2ccc(OCc3ccccc3)cc2)cn1	12.6*	4.5	-3.0	-3.3
COc1ccc(Cl)cc1NC(=O)Cn1c(NCCO)nc2ccccc21	27.3*	-4.0	0.7	0.5
CCCCCCC(=O)Oc1cccc(C2=CC(=O)CC(C)(C)C2=O)c1	1.6	54.8*	-1.4	1.5
CC(C)Cn1c(SC(C)C(=O)Nc2ccc(N3CCOCC3)cc2)nc2ccccc21 (configuration not stated)	0.8	5.2	0.8	.
CC(OC(=O)C1=COCCO1)C(=O)c1ccc(Br)cc1 (configuration not stated)	13.8*	-3.2	-1.0	-0.4
O=C1NC(=S)NC1=Cc1ccc(O)cc1	16.4*	-5.2	0.8	0.3
CCOC(=O)Nc1ccc(OC(=O)Oc2ccc(NC(=O)OCC)cc2)cc1	11.6*	6.3	0.3	.
N#CCCN(C(=O)COC(=O)c1ccc2c(c1)OCO2)c1ccccc1	0.6	-1.6	-0.8	-1.3
Cc1cc(NC(=O)C(C)SCC(=O)Nc2ccccc2C(C)(C)C)no1 (configuration not stated)	0.4	-8.3	-1.5	-0.1
CN(C)C/C=C/C(=O)Nc1cccc(-c2c[nH]c3ncnc(Oc4ccc(NC(=O)CC(=O)Nc5ccc(F)cc5)cc4F)c23)c1	.	-9.5	18.6*	-1.5
CCNC(=O)[C@H]1[C@H](CO)[C@H]2Cn3c(ccc(-c4ccccc4)c3=O)[C@H]2N1CC	14.3*	.	.	0.6
O=C(NC(=S)Nc1ccc(O)cc1)c1ccccc1Cl	16.5*	7.2	-0.9	-0.4
O=C(COC(=O)C1CCN(c2ccc(C(F)(F)F)cn2)CC1)c1ccccc1Cl	6.4	51.7*	0.9	-0.2
O=C(Nc1ccccc1F)N1C[C@@H]2N[C@H](C1)C2c1ccc(-c2cccc(F)c2)cc1 (some centres not stated)	23.5*!	.	.	.
Cc1ccc(NC(=O)N2CCCCC2)cc1NC(=O)N1CCCCC1	-0.8	4.7	-0.2	-5.7
COc1ccc(C2c3c(nc(C)[nH]c3=O)Oc3c2c(=O)oc2ccccc32)cc1 (configuration not stated)	1.2	.	.	.
CCN(CCCNc1cc2c(c(N)c1S(=O)(=O)O)C(=O)c1ccccc1C2=O)c1ccccc1	2.5	8.7	29.0*	-1.2
COC(=O)Cc1c(C)c2ccc(OC3CCCCC3=O)cc2oc1=O (configuration not stated)	0.0	3.7	-1.3	0.2
